# NR3A LBD binder = modulators (binders) of human NR3A ligand-binding domain. AID 1259313. NR3A LBD differential scanning fluorimetry, Tm shift; 0% = protein alone, 100% = glycine-bound protein. Tm shift relative to glycine control, % at 25 µM. 340,000 tested, 2.5% active;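 active = melting temperature shift of at least 10% of the positive control shift, at one fixed dose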
# ADAM10 inh = ADAM10 inhibition, QFRET primary screen; recombinant ADAM10, EDANS/DABCYL FRET peptide cleavage, 3 h; inhibition, % at 7 µM; 370,000 tested, 0.62% active; AID 720582;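 active = inhibition above a per-campaign cutoff equal to the mean of compounds falling between control-based bounds plus 3 SD, cut at about 20% in these data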;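 also: 0% = DMSO wells while the 100% control is not disclosed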
# AHR act = activators of human aryl hydrocarbon receptor; 320,000 tested, 2.5% active; AHR-responsive luciferase reporter cells, luminescence; activation, % at 5 µM; AID 2796; in the data active = activation above about 47%;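 also: 0% = vehicle wells and 100% = reference agonist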
# KLK7 zymogen act = activates the human kallikrein-7 zymogen. AID 652039. purified proKLK7, EDANS-DABCYL substrate fluorescence; 100% is mature enzyme control, 0% vehicle. P49862. 370,000 tested, 0.9% active. activation, % at 7 µM;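 active = activation above the mean of all tested compounds plus 3 SD, computed per campaign excluding outliers beyond control limits, cut at about 13% in these data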
# Target sequence (P49862 whole entry, looked up): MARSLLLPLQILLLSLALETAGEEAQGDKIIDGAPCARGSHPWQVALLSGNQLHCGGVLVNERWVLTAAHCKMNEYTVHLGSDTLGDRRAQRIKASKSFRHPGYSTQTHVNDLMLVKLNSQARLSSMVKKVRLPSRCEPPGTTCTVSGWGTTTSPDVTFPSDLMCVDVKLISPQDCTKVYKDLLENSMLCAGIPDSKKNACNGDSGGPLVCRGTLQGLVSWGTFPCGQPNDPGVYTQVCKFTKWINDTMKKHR
# ADAM17 inh = inhibits human ADAM17. inhibition, % at 6.95 µM. AID 720648. P78536. recombinant ADAM17, EDANS/DABCYL FRET peptide cleavage. 370,000 tested, 0.83% active;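 active = inhibition above the mean of compounds lying between control limits plus 3 SD, set per campaign, cut at about 8.5% in these data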;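 also: 0% = DMSO-only wells as the low control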
# rCAG RNA binder = binds r(CAG) RNA repeats | r(CAG) RNA repeat, TO-PRO-1 dye displacement fluorescence | inhibition, % at 3 µM | 370,000 tested, 1.3% active | AID 651821;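 active = inhibition above the plate cutoff, the mean of all test compounds on that plate plus 3 SD, cut at about 35% in these data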;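 also: 0% = DMSO alone and 100% = 100 µM mitoxantrone as full dye displacement; higher means more dye released from RNA so lower well fluorescence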
# * hit, by the source's call; i = inactive; . = not tested or not shown. In the library only some 7% were active in any assay of this set; here they are far more common.
SMILES,NR3A LBD binder,ADAM10 inh,AHR act,KLK7 zymogen act,ADAM17 inh,rCAG RNA binder
Cc1cccc(OCC(=O)Nc2ccc3oc(=O)ccc3c2)c1C,14*,0,3,0,-3,3
O=C(Nc1ccc(Br)cc1)c1ccc(N2C(=O)C3CC=C(Cl)CC3C2=O)cc1 (configuration not stated),26*,-2,4,-1,0,13
CC(/C=C1\SC(=S)N(CCC(=O)Nc2ccc(O)cc2)C1=O)=C\c1ccccc1,14*,14,-1,-1,7,19
C=C(C)C1CC=C(C)/C(=N/NC(=O)COc2ccc(C)cc2)C1 (configuration not stated),1,13,1,0,3,3
CCOc1ccc(Nc2nc3cc(S(=O)(=O)CC)ccc3o2)cc1,-18,-6,64*,0,-2,8
CS(=O)(=O)c1ccc(-c2nn[nH]n2)cc1,3,-3,3,1,-5,-4
CCCC(=O)N1CCC1(C)C(=O)Nc1ccc(C)cc1 (configuration not stated),.,-2,.,0,2,1
Cc1c(C(=O)Nc2ccccc2)cn2c(nc3ccccc32)c1C#N,-1,-33,15,1,-10,4
Cn1c(CNC2CCCCC2)nc2ccccc21,-2,-2,19,0,-3,1
CN(C)C(=S)N=c1ssc(=S)n1Cc1cccnc1,27*,-12,.,-1,-2,2
C#CCN1C(C(=O)OC)CN(CCCCCC)CCS1(=O)=O (configuration not stated),.,2,.,1,0,-1
O=C(CSc1nc2ccccc2s1)Nc1ccc2c(c1)oc1ccccc12,39*,-1,14,0,1,13
O=C(Nc1cccc(-n2cnnn2)c1)c1ccc(C(F)(F)F)cc1,-6,-4,69*,0,-1,4
O=C(C1CCN(c2nc(-c3ccc(Br)cc3)cs2)CC1)N1CCNCC1,.,14,.,.,4,.
NC(=S)NN=C1c2ccccc2-c2ccccc21,-3,4,7,0,4,13
O=C(NCc1nc(-c2ccc(C(F)(F)F)cc2)no1)Nc1cc(Cl)cc(Cl)c1,33*,0,12,0,-2,5
CCOc1ccc(C=NNc2ccc(S(=O)(=O)Nc3ccccc3C(=O)O)cc2[N+](=O)[O-])cc1OC,15*,.,-1,.,.,.
COc1ccc(-c2csc(NC(=S)NC(=O)/C=C/c3ccco3)n2)cc1OC,13*,1,13,-1,2,22
COc1ccc(OC)c(S(=O)(=O)Nc2cccc3ccccc23)c1,3,-2,23,0,-5,1
CNc1cncc(-c2cc(C)c(O)c(C)c2)n1,.,-186,.,2,-47,3
N#CC(C#N)=C1C=CC=CN1/C(=C\c1ccco1)C(=O)c1ccccc1,1,-22,19,7,-12,2
O=C(Cc1ccc(Cl)c(Cl)c1)N/N=C/c1cccnc1,0,-4,17,0,-1,-3
COc1ccc(C(=O)NC(C)c2ccncc2)cc1S(=O)(=O)N(C)Cc1ccccc1 (configuration not stated),0,-14,2,1,-2,4
COc1ccc(NCc2nc3ccccc3n2C)cc1,-3,-6,53*,0,-6,-2
O=[N+]([O-])c1ccc(C23CC4CC(CC(O)(C4)C2)C3)cc1,.,.,5,.,.,.
SMILES,NR3A LBD binder,ADAM10 inh,AHR act,KLK7 zymogen act,ADAM17 inh,rCAG RNA binder
CSc1ccccc1OCc1cc(C(=O)NC(C)Cc2cccc(C)n2)no1 (configuration not stated),3,4,53*,-1,-2,-6
O=c1c2cc(Cl)ccc2[nH]c(=S)n1Cc1ccco1,-4,-1,37,1,-6,13
NC(=O)c1ncn([C@@H]2O[C@H](C(=O)N[C@H](Cc3c[nH]c4ccccc34)C(=O)N3CCN(C(=O)C4CC4)CC3)[C@@H](O)[C@H]2O)n1,.,-12,.,1,-5,1
CC(=O)Oc1cc(C(=O)OCC(=O)NC23CC4CC(CC(C4)C2)C3)cc(OC(C)=O)c1OC(C)=O,1,2,.,0,2,53*
CCC1CCCCN1C(=O)CSc1nc2c(cnn2-c2ccc(C)cc2)c(=O)[nH]1 (configuration not stated),16*,-4,-1,0,-1,5
CN(C)S(=O)(=O)c1cccc(C(=O)Nc2ccc(C(=O)Nc3cccc(S(N)(=O)=O)c3)cc2)c1,21*,5,-1,0,1,7
O=C(c1cc(COc2c(F)cccc2F)on1)N1CCC(c2ccccc2F)C1 (configuration not stated),0,12,6,0,5,0
CCn1cc(C(=O)NCCc2ccc(Cl)cc2)c(=O)c2cc(S(=O)(=O)N(C)C)ccc21,22*,3,.,0,-5,0
CC(=O)Nc1cccc(NC(=O)Nc2ccc(C(C)=O)cc2)c1,13*,-6,-1,0,0,0
COc1ccc(CC(=O)N2CCN(C(=O)c3ccc4nc(C)n(C5CCCC5)c4c3)CC2)cc1,.,-4,.,1,-4,-1
COc1cccc(C(=O)Nc2ccc(NC(=O)C3C4C=CC(C4)C3C(=O)O)cc2)c1 (configuration not stated),-2,5,73*,0,1,2
COc1ccc(NC(=O)CN(C)C(=O)c2cc(-c3ccc(Cl)cc3)nc3ccccc23)cc1,14*,13,5,0,0,13
CCCN(CCC)CCCNC(=O)c1cc2cc3ccc(OC)cc3nc2o1,4,i,11,61*,i,1
CCCn1nc(NC(=O)CC)c2cc3cccc(C)c3nc21,12*,-40,12,3,-15,-2
CCC(C)(C)C1CCC(=NNC(=S)Nc2cccnc2)CC1 (configuration not stated),4,2,69*,0,0,2
CCn1cc(C(=O)NCCc2ccc(C)cc2)c(=O)c2cc(S(=O)(=O)N(C)C)ccc21,-2,-4,1,0,-8,0
COc1cc(C(=O)NCC(=O)N/N=C/c2ccc(-c3ccc([N+](=O)[O-])cc3)o2)cc(OC)c1OC,14*,-4,-2,0,-1,11
COC(=O)[C@]12C[C@H](CC(=O)NCc3cccc(C(F)(F)F)c3)C(=O)N(Cc3ccccc3)C1=C[C@H](C1CCCC1)O[C@@H]2C,.,13,.,0,6,2
CCOC(=O)c1c(-c2ccc(F)cc2)csc1NC(=O)C1CC=CCC1C(=O)O (configuration not stated),0,-13,-1,1,-1,34
Cc1nn(C)cc1/C=N/NC(=S)Nc1ccc(Cl)cc1Cl,18*,10,27,0,3,5
NS(=O)(=O)c1cccc(NC(=O)Nc2ccc(Cl)cc2)c1,36*,14,15,0,0,4

# From PubChem
